Results reported in PubChem BioAssay (Tox21).
Results filed as inconclusive are left out. Calls of active or inactive are those of the source. Unless noted, calls come from the whole dose curve.

How the values were obtained:
[1] = Nuclear factor erythroid 2-related factor 2/antioxidant responsive element (Nrf2/ARE) small molecule agonists: qHTS cell viability counter screen in human keratinocytes (AID 1919968; active = well fitted curve in the direction sought with a large enough effect in the repeat runs; an effect the other way counts as inactive or inconclusive; note: nearly all actives have a fitted effect of over 55% in size; note: potency is the fitted concentration of half-maximal effect)
Method in brief: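 Cells of the KeratinoSens line were plated at 1,500 per well and left for 5 h before compound transfer from DMSO stocks. After a 23 h incubation (37 C, 5% CO2), CellTiter-Fluor was added. Signal was taken as fluorescence intensity 1 h later.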

[2] = Nuclear factor erythroid 2-related factor 2/antioxidant responsive element (Nrf2/ARE) small molecule agonists: luciferase reporter gene qHTS assay in human keratinocytes (AID 1919969); note: nearly all actives have a fitted effect of over 35% in size
[3] = biological target: Gonadotropin-releasing hormone receptor (Homo sapiens) (UniProt P30968); experiment: Human gonadotropin-releasing hormone receptor (GnRHR) small molecule agonists, calcium flux assay in GnRHR-HEK293 cells (AID 1920063); note: nearly all actives have a fitted effect of over 35% in size
Method in brief: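 Compounds dissolved in DMSO are pin-transferred onto dye-loaded GnRHR-HEK293 cells, which were seeded 18 h before at 37 C/5% CO2. Calcium signal is read as fluorescence intensity at 1 s intervals for 3 min.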

[4] = biological target: KiSS-1 receptor (Homo sapiens) (UniProt Q969F8); experiment: Human kisspeptin (KISS1R) small molecule agonists, calcium flux assay in KISS1R-HEK293 cells (AID 1920064; active = well fitted curve in the direction sought with a large enough effect in the repeat runs; an effect the other way counts as inactive or inconclusive)
Method in brief: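 Cell line: HEK293, stable human KISS1R. Dye loading 1 h at 37 C after 18 h culture. Read: kinetic fluorescence, 480/540 nm, 3 min at 1 s intervals.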

[5] = G protein-coupled receptor (GPCR) small molecule agonists, calcium flux assay: HEK293 wild type cell line counter screen (AID 1920065)
Method in brief: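 Tox21 10K compounds, 15 concentrations each in triplicate, pin-transferred in DMSO onto dye-loaded cells; kinetic read at 480/540 nm for 3 min, 1 s intervals.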

[6] = p53 small molecule agonists, cell-based qHTS assay with human liver microsomes (AID 1963577);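 note: p53 response element beta-lactamase reporter cells with liver microsomes plus NADPH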
Method in brief: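 With metabolic activation: human liver microsomes (0.5 mg/mL final) plus NADPH (0.5 mg/mL final) added alongside compounds to p53RE-bla cells; 16 h 37 C exposure; beta-lactamase read by LiveBLAzer fluorescence.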

[7] = p53 small molecule agonists, cell-based qHTS assay with rat liver microsomes (AID 1963578)
Method in brief: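 Metabolic activation by rat liver microsomes and NADPH, each 0.5 mg/mL final, added right after compounds to p53RE-bla reporter cells (4,000/well, plated 5 h earlier). 16 h at 37 C, then LiveBLAzer substrate for 2 h at room temperature in the dark; fluorescence read-out.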

[8] = p53 small molecule agonists, cell-based qHTS assay with rat liver microsomes: qHTS cell viability counter screen (AID 1963580); note: nearly all actives have a fitted effect of over 45% in size; note: potency is the fitted concentration of half-maximal effect
Method in brief: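 Cytotoxicity counter screen: intracellular ATP read by CellTiter-Glo luminescence in the p53 reporter wells. HCT-116 p53RE-bla cells were treated for 16 h at 37 C alongside rat liver microsomes and NADPH, each 0.5 mg/mL final.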

[9] = p53 small molecule agonists, cell-based qHTS assay: qHTS cell viability counter screen (AID 1963581); note: nearly all actives have a fitted effect of over 45% in size; note: potency is the fitted concentration of half-maximal effect
Method in brief: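 ATP content measured by luminescence in HCT-116 p53RE-bla cells treated 16 h at 37 C, same wells as the reporter screen.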

[10] = biological target: 5-hydroxytryptamine receptor 2A (Homo sapiens) (UniProt P28223); experiment: 5-hydroxytryptamine receptor 2A (HTR2A) small molecule antagonists, cell-based qHTS assay (AID 1963586); note: nearly all actives have a fitted effect of over 45% in size; note: potency is the fitted concentration of half-maximal effect
Method in brief: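 CHO cells stably expressing human HTR2A were plated for 18 h at 37 C, then loaded with calcium dye for 1 h. Compounds were preincubated 5 min at room temperature before DOI (4 nM solution) was added. Kinetic fluorescence was read for 3 min.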

[11] = biological target: 5-hydroxytryptamine receptor 2A (Homo sapiens) (UniProt P28223); experiment: 5-hydroxytryptamine receptor 2A (HTR2A) small molecule agonists, cell-based qHTS assay (AID 1963587); note: nearly all actives have a fitted effect of over 30% in size; note: potency is the fitted concentration of half-maximal effect
Method in brief: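 Kinetic calcium-flux fluorescence (2 min, 1 sec intervals) after compound addition in agonist mode. HTR2A-CHO cells were cultured 18 h, then dye-loaded 1 h at 37 C.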

[12] = biological target: Muscarinic acetylcholine receptor M1 (Homo sapiens) (UniProt P11229); experiment: Cholinergic receptor muscarinic 1 (CHRM1) small molecule agonists, cell-based qHTS assay (AID 1963589); note: nearly all actives have a fitted effect of over 35% in size
Method in brief: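 Homogeneous fluorescence calcium flux, agonist mode. Human M1-expressing CHO cells; compound dosed at 15 concentrations, three independent runs; signal sampled every 1 sec.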

[13] = cAMP Responsive Elements (CRE) small molecule agonists, cell-based qHTS assay (AID 1963590)
Method in brief: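 HEK 293T cells stably bearing CRE-bla were plated at 2,000 cells per well and rested 18 h. Compounds, positive controls or DMSO were added for 3 h at 37 C. LiveBLAzer B/G substrate was then loaded for 2 h at room temperature.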

[14] = biological target: Beta-2 adrenergic receptor (Homo sapiens) (UniProt P07550); experiment: Adrenergic beta2 receptor (ADRB2) small molecule antagonists, cell-based qHTS assay (AID 1963592); note: nearly all actives have a fitted effect of over 50% in size; note: potency is the fitted concentration of half-maximal effect
Method in brief: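 Assay format: CHO-ADRB2 cells, 18-20hr seeding at 37C/5% CO2, then compound plus 1nM isoproterenol agonist mix for 0.5hr RT. Homogeneous time-resolved fluorescence cAMP detection after 1hr, expressed as 665/615 nm ratio.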

[15] = biological target: D(2) dopamine receptor (Homo sapiens) (UniProt P14416); experiment: Dopamine D2 receptor (DRD2) small molecule agonists, cell-based qHTS assay (AID 1963594); note: nearly all actives have a fitted effect of over 35% in size
Method in brief: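 cAMP accumulation in DRD2-HEK293 cells measured by HTRF after 1 h detection; compounds added 10 min before NKH477 (200nM […]) forskolin-analogue stimulation, 30 min at room temperature, with Ro20-1724 present at 0.1 mM final.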

[16] = biological target: Muscarinic acetylcholine receptor M1 (Homo sapiens) (UniProt P11229); experiment: Cholinergic receptor muscarinic 1 (CHRM1) small molecule antagonists, cell-based qHTS assay (AID 1963588); note: nearly all actives have a fitted effect of over 40% in size; note: potency is the fitted concentration of half-maximal effect
Method in brief: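 Compounds were tested at 15 concentrations in three independent runs. Dye-loaded CHRM1-CHO cells were exposed 5 min at room temperature before stimulation by acetylcholine added at 50nM. Intracellular calcium was read kinetically on FDSS for 3 min.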

[17] = cAMP Responsive Elements (CRE) small molecule antagonists, cell-based qHTS assay (AID 1963591; active = well fitted inhibition curve with a large enough effect in the signal ratio in the repeat runs, not every such curve was filed as active; the % refers to the signal ratio; note: potency is the fitted concentration of half-maximal effect)
Method in brief: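 First, CRE-bla HEK293T cells settled 18 h at 37 C. Next, compound and 0.25 uM final NKH477 were applied for 3 h. Last, LiveBLAzer B/G substrate was loaded for 2 h at room temperature.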

[18] = p53 small molecule agonists, cell-based qHTS assay (AID 1963582; active = well fitted activation curve with a large enough effect in the signal ratio in the repeat runs, not every such curve was filed as active; the % refers to the signal ratio)
Method in brief: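 16 h compound exposure (37 C) of p53 response element–bla cells, preceded by 5 h recovery at 37 C/5% CO2; read-out via LiveBLAzer B/G FRET substrate, 2 h RT, fluorescence intensity.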

[19] = biological target: D(2) dopamine receptor (Homo sapiens) (UniProt P14416); experiment: Dopamine D2 receptor (DRD2) small molecule antagonists, cell-based qHTS assay (AID 1963595; active = well fitted inhibition curve with a large enough effect in the signal ratio in the repeat runs, with a control signal flat; the % refers to the signal ratio)
Method in brief: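 Antagonism was scored as restored cAMP in HEK293-DRD2 cells. These cells were stimulated with 200 nM NKH477 and 12 nM quinpirole for 30 min at room temperature, in the presence of 0.1 mM Ro20-1724.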

[20] = biological target: Beta-2 adrenergic receptor (Homo sapiens) (UniProt P07550); experiment: Adrenergic beta2 receptor (ADRB2) small molecule agonists, cell-based qHTS assay (AID 1963593);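 note: CHO cells stably overexpressing human ADRB2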
Method in brief: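 CHO cells stably over-expressing ADRB2 were plated overnight at 37C, then dosed with compounds plus a stimulation mix containing 100uM IBMX and 25uM Ro-20-1724 for 0.5hr at room temperature. cAMP was measured by HTRF competition, 1hr.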

Measured: Potency

Beta-2 adrenergic receptor (Homo sapiens), sequence (P07550 whole entry, looked up): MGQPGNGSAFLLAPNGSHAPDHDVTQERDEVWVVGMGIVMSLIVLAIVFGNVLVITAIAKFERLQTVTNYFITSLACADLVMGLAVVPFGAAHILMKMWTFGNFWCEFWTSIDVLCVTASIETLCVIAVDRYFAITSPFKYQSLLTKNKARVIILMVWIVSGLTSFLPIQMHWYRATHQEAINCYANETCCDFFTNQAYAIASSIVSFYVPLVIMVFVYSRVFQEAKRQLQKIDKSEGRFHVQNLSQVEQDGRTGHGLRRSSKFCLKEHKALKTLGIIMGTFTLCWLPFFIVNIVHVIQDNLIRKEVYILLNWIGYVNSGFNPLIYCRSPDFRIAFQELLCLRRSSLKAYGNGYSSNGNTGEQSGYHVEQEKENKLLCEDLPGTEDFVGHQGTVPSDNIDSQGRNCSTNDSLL
Muscarinic acetylcholine receptor M1 (Homo sapiens), sequence (P11229 whole entry, looked up): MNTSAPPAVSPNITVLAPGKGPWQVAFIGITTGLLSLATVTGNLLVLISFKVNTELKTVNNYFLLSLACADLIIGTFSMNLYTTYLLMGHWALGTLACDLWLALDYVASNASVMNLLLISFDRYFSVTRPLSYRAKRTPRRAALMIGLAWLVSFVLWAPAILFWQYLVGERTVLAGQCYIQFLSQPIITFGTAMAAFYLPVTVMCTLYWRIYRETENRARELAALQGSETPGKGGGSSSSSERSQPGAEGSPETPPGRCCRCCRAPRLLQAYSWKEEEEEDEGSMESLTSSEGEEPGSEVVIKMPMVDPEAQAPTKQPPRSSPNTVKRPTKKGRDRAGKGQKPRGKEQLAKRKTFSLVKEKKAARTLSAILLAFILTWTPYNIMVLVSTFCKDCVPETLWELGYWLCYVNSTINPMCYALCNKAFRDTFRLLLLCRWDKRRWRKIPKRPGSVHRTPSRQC
Gonadotropin-releasing hormone receptor (Homo sapiens), sequence (P30968 whole entry, looked up): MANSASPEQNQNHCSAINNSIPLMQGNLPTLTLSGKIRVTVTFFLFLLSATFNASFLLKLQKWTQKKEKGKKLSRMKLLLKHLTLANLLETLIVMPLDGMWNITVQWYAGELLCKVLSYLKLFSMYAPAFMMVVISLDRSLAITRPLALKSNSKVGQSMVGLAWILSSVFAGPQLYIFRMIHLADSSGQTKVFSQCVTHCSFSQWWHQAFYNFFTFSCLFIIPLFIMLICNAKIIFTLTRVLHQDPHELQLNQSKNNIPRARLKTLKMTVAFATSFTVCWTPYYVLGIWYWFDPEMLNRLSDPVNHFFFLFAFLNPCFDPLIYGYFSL
5-hydroxytryptamine receptor 2A (Homo sapiens), sequence (P28223 whole entry, looked up): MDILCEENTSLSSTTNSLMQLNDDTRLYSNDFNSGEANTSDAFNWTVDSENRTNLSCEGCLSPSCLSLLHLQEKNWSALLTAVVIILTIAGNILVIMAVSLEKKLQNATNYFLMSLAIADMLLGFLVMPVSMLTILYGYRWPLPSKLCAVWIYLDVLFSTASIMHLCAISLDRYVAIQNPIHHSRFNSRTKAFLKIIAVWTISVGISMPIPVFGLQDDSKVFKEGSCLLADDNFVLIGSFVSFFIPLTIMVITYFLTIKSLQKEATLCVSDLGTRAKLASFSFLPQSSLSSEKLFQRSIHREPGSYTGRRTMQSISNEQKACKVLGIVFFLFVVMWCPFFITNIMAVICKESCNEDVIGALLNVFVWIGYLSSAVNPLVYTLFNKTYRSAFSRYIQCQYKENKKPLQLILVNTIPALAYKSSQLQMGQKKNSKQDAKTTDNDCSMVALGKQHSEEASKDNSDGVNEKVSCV
D(2) dopamine receptor (Homo sapiens), sequence (P14416 whole entry, looked up): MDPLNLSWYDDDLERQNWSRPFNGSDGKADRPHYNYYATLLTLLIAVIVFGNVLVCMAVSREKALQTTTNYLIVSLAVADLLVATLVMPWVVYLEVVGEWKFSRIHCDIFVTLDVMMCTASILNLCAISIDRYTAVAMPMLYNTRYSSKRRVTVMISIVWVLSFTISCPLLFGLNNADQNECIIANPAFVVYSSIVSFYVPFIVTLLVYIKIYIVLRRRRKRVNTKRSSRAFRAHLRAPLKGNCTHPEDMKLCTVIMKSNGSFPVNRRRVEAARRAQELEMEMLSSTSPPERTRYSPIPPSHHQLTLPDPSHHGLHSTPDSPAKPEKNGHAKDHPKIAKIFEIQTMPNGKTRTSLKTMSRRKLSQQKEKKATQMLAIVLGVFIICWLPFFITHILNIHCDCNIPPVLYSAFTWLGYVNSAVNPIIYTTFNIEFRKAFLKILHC
KiSS-1 receptor (Homo sapiens), sequence (Q969F8 whole entry, looked up): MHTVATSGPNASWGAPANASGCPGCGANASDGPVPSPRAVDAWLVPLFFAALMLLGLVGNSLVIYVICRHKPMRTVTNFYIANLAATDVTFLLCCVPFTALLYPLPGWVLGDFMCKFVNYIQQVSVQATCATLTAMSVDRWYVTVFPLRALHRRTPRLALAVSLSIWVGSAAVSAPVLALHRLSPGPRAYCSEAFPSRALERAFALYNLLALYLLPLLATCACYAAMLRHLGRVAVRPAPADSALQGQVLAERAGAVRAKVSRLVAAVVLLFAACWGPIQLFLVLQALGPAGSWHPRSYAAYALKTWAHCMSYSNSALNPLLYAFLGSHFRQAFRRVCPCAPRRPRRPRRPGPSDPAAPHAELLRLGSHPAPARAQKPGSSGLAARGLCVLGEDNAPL

CCNC(=O)N1CCN(CCCC(c2ccc(F)cc2)c2ccc(F)cc2)CC1
active: [10] 0.23 µM
not listed: [16] | [17] | [18] | [19] | [20]
inactive: all other assays above

CCCCCCCCCCn1cc[n+](CCCCCCCCCC)c1C
active: [1] 21.7 µM | [8] 32.4 µM | [9] 36.4 µM | [11] 55 µM | [16] 2.98 µM | [17] 21.7 µM | [14] 27.3 µM
not listed: [10] | [13] | [18] | [19] | [20]
inactive: all other assays above

CNS(=O)(=O)Cc1ccc2[nH]cc(CCN(C)C)c2c1
not listed: [10] | [11] | [12] | [16] | [20]
inactive: all other assays above

O=C(O)c1cccc(N(Cc2cccnc2)c2ccc(OC(F)F)c(OC(F)F)c2)c1
not listed: [13] | [15] | [17] | [18]
inactive: all other assays above

CCCOc1ccccc1-c1nc2n[nH]nc2c(=O)[nH]1
not listed: [10] | [11] | [12] | [13] | [15] | [16] | [17] | [20]
inactive: all other assays above

CC(=O)SC[C@@H](Cc1ccccc1)C(=O)NCC(=O)OCc1ccccc1
not listed: [10] | [11] | [16] | [17] | [20]
inactive: all other assays above
